Test results: the supplement of paper PMC6555819

What was measured:
Experiment in all cases: PBM binding z-score (relative to random genomic background probes); higher = stronger binding; sequences stand for … in GC…GCGATTGACAGCGTAGAATGAAGG
[1] = tested on: FXR:RXRa (NR concentration 270 nM, RXRa partner concentration 90 nM)
How it was run: (§1)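 Scanned fluorescence from custom Agilent 4×180K protein-binding microarrays was regression-normalized. Binding z-scores use random background probes as reference. Ligand-free nuclear receptor dimers were incubated on the arrays for 1 h and detected with antibodies against each partner (one per run).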

[2] = tested on: LXRa:RXRa (NR concentration 270 nM, RXRa partner concentration 90 nM)
How it was run: as §1

[3] = tested on: LXRa homodimer (NR concentration 270 nM)
How it was run: as §1

[4] = tested on: LXRb:RXRa (NR concentration 270 nM, RXRa partner concentration 90 nM)
How it was run: as §1

[5] = tested on: LXRb homodimer (NR concentration 270 nM)
How it was run: as §1

[6] = tested on: PPARa:RXRa (NR concentration 270 nM, RXRa partner concentration 90 nM)
How it was run: as §1

[7] = tested on: PPARg:RXRa (NR concentration 180 nM, RXRa partner concentration 90 nM)
How it was run: as §1

[8] = tested on: PPARg:RXRa 270nM:90nM, anti-RXR (NR concentration 270 nM, RXRa partner concentration 90 nM)
How it was run: as §1

[9] = tested on: PPARg:RXRa 30nM:10nM, anti-RXR (NR concentration 30 nM, RXRa partner concentration 10 nM)
How it was run: as §1

[10] = tested on: PPARg:RXRa 90nM:30nM, anti-RXR (NR concentration 90 nM, RXRa partner concentration 30 nM)
How it was run: as §1

[11] = tested on: PPARg:RXRa DBDmut IVT, anti-RXR (DBD mutation: RXRa K156A/R161A, NR concentration 270 nM, RXRa partner concentration 90 nM)
How it was run: as §1

[12] = tested on: PPARg:RXRa IVT, anti-PPARg (NR concentration 270 nM, RXRa partner concentration 90 nM)
How it was run: as §1

[13] = tested on: PPARg DBDmut:RXRa IVT, anti-PPARg (DBD mutation: PPARg1 K132A/R137A, NR concentration 270 nM, RXRa partner concentration 90 nM)
How it was run: as §1

[14] = tested on: PPARg DBDmut IVT, anti-PPARg (DBD mutation: PPARg1 K132A/R137A, NR concentration 270 nM)
How it was run: as §1

[15] = tested on: PPARg homodimer (NR concentration 180 nM)
How it was run: as §1

[16] = tested on: PXR:RXRa (NR concentration 270 nM, RXRa partner concentration 90 nM)
How it was run: as §1

[17] = tested on: PXR homodimer (NR concentration 270 nM)
How it was run: as §1

[18] = tested on: RARa:RXR (NR concentration 270 nM, RXRa partner concentration 90 nM)
How it was run: as §1

[19] = tested on: RARa homodimer (NR concentration 270 nM)
How it was run: as §1

[20] = tested on: RARb:RXRa (NR concentration 270 nM, RXRa partner concentration 90 nM)
How it was run: as §1

Sequence	PBM binding z-score [1]	PBM binding z-score [2]	PBM binding z-score [3]	PBM binding z-score [4]	PBM binding z-score [5]	PBM binding z-score [6]	PBM binding z-score [7]	PBM binding z-score [8]	PBM binding z-score [9]	PBM binding z-score [10]	PBM binding z-score [11]	PBM binding z-score [12]	PBM binding z-score [13]	PBM binding z-score [14]	PBM binding z-score [15]	PBM binding z-score [16]	PBM binding z-score [17]	PBM binding z-score [18]	PBM binding z-score [19]	PBM binding z-score [20]
ACTCGGAGGACAAAGGTCAGAGTTACGCCAGTGA	4.06	4.17	1.93	3.55	0.422	5.03	7.06	6.77	5.57	7.32	0.7	3.34	0.234	-0.025	4.3	4.14	0.365	5.54	1.61	4.38
CGCCCAAGGTCAATGCTAGGTCAGTGAAAGCATT	6.51	5.61	2.46	4.24	0.667	4.93	4.07	4.33	1.03	3.08	2.79	3.47	-0.141	-0.36	5.9	4.68	1.04	6.04	0.81	5.09
AGAATGAGGTTATAAGTAGATCAGGGAAGAAAGT	1.94	1.59	0.0372	1.73	0.269	2.96	2.67	2.94	1.34	2.45	3.03	2.5	0.674	0.782	1.83	1.47	0.923	1.88	0.571	1.25
CCTACTAGGCCACGAAAGGTCATTGATTCAGTGA	4.02	5.66	5.5	4.32	0.558	4.84	5.77	5.3	2.35	4.43	6.91	6.28	0.693	0.0553	3.43	5.44	1.96	5.45	2.79	4.06
CCTGGTAGGTCAATGGTCAGCTAAAGCAGCTCGC	3.32	2.64	0.425	1.98	0.463	3.77	6.52	6.4	4.37	6.53	4.64	5.35	0.462	-0.453	2.06	1.29	0.146	2.11	1.12	3.63
CAGCCCAGGTCAGGGCCAGTATAGGAGGAACGTT	2.46	1.34	-0.516	1.01	-0.951	2.27	0.962	0.716	-0.353	0.469	0.375	1.26	-1.13	-1.33	0.907	0.95	0.194	1.49	-0.138	3.45
TCATATAGGTAAACAGGTGGAAGTCCGTAAGTTA	0.72	0.64	0.229	0.692	0.0407	1.43	1.16	2.43	4.15	3.06	4.42	3.02	0.862	0.82	1.12	0.46	0.859	0.577	0.928	0.625
ACTATTAGTTGACTTAGGGCAACCCATACGACGC	0.287	0.126	0.344	0.24	0.53	0.137	1.03	0.234	0.457	0.203	0.51	0.696	0.977	1.6	0.67	0.18	0.375	0.59	1.02	0.823
GCTGCTAGGTCAGGTTGGTCAGCTGACGGGTACG	1.19	0.902	-0.423	0.356	-0.106	1.26	0.207	1.04	-0.528	0.514	2.92	2.16	0.00411	-0.207	1.24	0.407	-0.471	0.946	-0.516	3.17
